The full list was thinned out, with hits kept by preference.
VDR inhibitor: blocks the human vitamin D receptor; P11473; VDR-SRC2-3 peptide fluorescence polarization, 2 h; Potency, µM, for inactives: max response, negative = inhibition, hits mostly inhibitors; hit rate 0.93% among 400,000; AID 504847; note: % is set by controls: 0 for no effect and ±100 for the full control effect
Target sequence (P11473 whole entry, looked up): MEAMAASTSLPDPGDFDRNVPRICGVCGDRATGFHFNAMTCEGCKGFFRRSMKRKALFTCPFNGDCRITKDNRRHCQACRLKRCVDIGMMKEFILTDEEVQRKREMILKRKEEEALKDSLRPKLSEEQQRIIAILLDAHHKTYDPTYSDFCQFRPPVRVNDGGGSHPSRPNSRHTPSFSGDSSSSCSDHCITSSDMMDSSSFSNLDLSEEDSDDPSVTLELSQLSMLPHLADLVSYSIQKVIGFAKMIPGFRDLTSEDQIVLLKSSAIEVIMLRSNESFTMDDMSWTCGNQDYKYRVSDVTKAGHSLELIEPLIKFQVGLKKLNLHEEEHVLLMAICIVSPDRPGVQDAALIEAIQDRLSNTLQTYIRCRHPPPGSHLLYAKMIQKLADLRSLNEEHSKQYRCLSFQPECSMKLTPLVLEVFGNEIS
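Compounds are added to VDR with labelled SRC2-3 coactivator peptide and held 2 h at room temperature. Inhibition of the VDR–peptide interaction is then read as a change in fluorescence polarization.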
GRP78 ERSR act: inducers of ER stress response in human glioma cells | U87-MG GRP78 promoter luciferase reporter, 16 h | Potency, µM, inactives show at the highest dose activation, actives largely listed as activators | hit rate 0.02% among 420,000; note: series mostly up to about 76 µM; % of control where 0% means no effect; nearly all actives have a fitted effect of over 35% in size
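Stably transfected U87-MG glioma cells carrying a GRP78-based luciferase sensor; 16 h compound incubation. Luminescence end-point read 10 min after Bright-Glo addition at room temperature.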
G9a block: inhibitors of human histone lysine methyltransferase G9a; G9a H3K9 monomethylation, AlphaScreen, 2 h; AID 504332; hit rate 8.8% among 350,000; Q96KQ7; Potency, µM (doses to about 102 µM), for inactives: at the highest dose activity, negative = inhibition, hits mostly inhibitors; note: % is set by controls: 0 for no effect and ±100 for the full control effect; nearly all actives have a fitted effect of over 75% in size
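AlphaScreen read-out: biotin-H3K9 peptide (500 nM) methylation by 20 nM enzyme with 20 uM SAM, 2 h at room temperature after 15 min compound preincubation; anti-monomethyl H3K9 antibody plus donor/acceptor beads, 10 min dark.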
12-LOX inh: blocks human arachidonate 12S-lipoxygenase; P18054; purified 12hLO, xylenol orange hydroperoxide absorbance; Potency, µM (series often up to 108 µM), inactives show top-dose activity change, negative = inhibition, most hits filed as inhibitors; hit rate 1.1% among 580,000; note: % is set by controls: 0 for no effect and ±100 for the full control effect
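Purified human 12hLO (150 nM final) in 25 mM Hepes, 0.01% Triton X-100, pH 7.0 was preincubated 15 min at room temperature with compound. Then 40 uM arachidonic acid was added, 30 min. Hydroperoxide was read by Fe-XO absorbance ratio 573/405 nm.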
Sfp PPTase inh: Sfp phosphopantetheinyl transferase inhibition. Biochemical Sfp PPTase activity, qHTS. AID 1490. hit rate 3.5% among 310,000. Potency, µM, without a hit: largest response in the series, negative = inhibition, actives largely listed as inhibitors;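 note: the enzyme is Sfp with the accession as filed and its product quenches rhodamine fluorescence; 0% = enzyme reaction without inhibitor and -100% = no enzyme wells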
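Step 1, compound plus 15 nM Sfp-PPTase, 15 min, room temperature. Step 2, add rhodamine-CoA (5 uM) and BHQ-2-YbbR (12.5 uM). Step 3, read 525/598 nm fluorescence at 0 and 30 min.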
Starred values were filed as active, the others as inactive; ! = repeats disagree; [ ] = remark or other dose. Calls come from the whole dose curve; as a rule, active = well fitted curve in the direction sought with a large enough effect; inconclusive = small, poorly fitted or top-dose-only effect, or another doubt; inactive = no such curve, though single readings can be large; an effect the other way counts as inactive or inconclusive. Potency is the fitted concentration of half-maximal effect.

Screening Cc1[nH]n(S(=O)(=O)Cc2ccccc2)c(=O)c1N=Nc1ccccc1Cl returned VDR inhibitor 4%, GRP78 ERSR act -1%, G9a block 50µM*, 12-LOX inh inconclusive and Sfp PPTase inh 11%.
Screening Cc1nn(-c2cc(N3CCCC3)ccc2[N+](=O)[O-])c(=O)c2ccccc12 returned VDR inhibitor -15%, GRP78 ERSR act 0%, G9a block -17%, 12-LOX inh 0% and Sfp PPTase inh -4%.
For COC(=O)c1ccc(OC(=O)CCS(=O)(=O)c2ccc(C)cc2)cc1 the results were VDR inhibitor -27%, GRP78 ERSR act -4%, G9a block 35µM* and 12-LOX inh -30%.
For CCOC(=O)c1cc(C(O)(C(=O)OC)C(F)(F)F)c(N)o1 (stereo unspecified) the results were 12-LOX inh -13%.
Screening Cc1ccc(Cn2c(/C=C/c3ccco3)nc3ccccc32)cc1 returned VDR inhibitor -1%, GRP78 ERSR act inconclusive, G9a block 40µM*, 12-LOX inh 16µM* and Sfp PPTase inh inconclusive.
Screening C=CCCC(=O)Nc1nc(C)c(-c2csc(Nc3ccc(Cl)cc3Cl)n2)s1 returned VDR inhibitor -13%, GRP78 ERSR act 3%, G9a block 7.1µM*, 12-LOX inh inconclusive and Sfp PPTase inh -22%.
Screening Clc1ccc(CSc2nnc(-c3ccc4c(c3)OCO4)o2)cc1 returned VDR inhibitor 1%, GRP78 ERSR act 0%, G9a block 4%[59 µM], 12-LOX inh inconclusive and Sfp PPTase inh 50µM*.
Cc1ccc(NC(=S)NCCC(c2ccccc2)c2ccccc2)c(C)c1 was read as VDR inhibitor -3%, GRP78 ERSR act 2%, G9a block 12%[59 µM], 12-LOX inh inconclusive and Sfp PPTase inh 17%.
Screening Cc1ccc(-c2nc3ccc(Br)cn3c2Cc2ccsc2)cc1 returned GRP78 ERSR act -1% and 12-LOX inh 3.2µM*.
For CC(=O)Nc1cccc(NC(=O)C(=O)NCCc2csc(-c3ccc(C(F)(F)F)cc3)n2)c1 the results were 12-LOX inh 1%.
Cc1nc(SCC(=O)N2CC(=O)Nc3ccccc32)nc(C)c1C was read as VDR inhibitor 3%, GRP78 ERSR act -3%, G9a block 32µM*, 12-LOX inh 8% and Sfp PPTase inh -25%.
For COc1ccc(NC(=O)CCCn2c(=O)c3sccc3n(Cc3ccc(C)cc3C)c2=O)cc1 the results were VDR inhibitor 19%, GRP78 ERSR act -4%, G9a block 15%, 12-LOX inh -13% and Sfp PPTase inh 50µM*.
`COc1ccc(CCN(C)C(=O)C2CCN(Cc3ccccc3)CC2)cc1OC` gave VDR inhibitor 3%, GRP78 ERSR act -3%, G9a block 11%, 12-LOX inh -16% and Sfp PPTase inh -7%.
`CCCCN(CC)S(=O)(=O)c1ccc(C(=O)N(CCCN(C)C)c2nc3cc(C)cc(C)c3s2)cc1` gave VDR inhibitor 1%, GRP78 ERSR act -13%, G9a block 45µM*, 12-LOX inh inconclusive and Sfp PPTase inh 50µM*.
`CC(C)(C)Cc1nnc(NC(=O)CN2C(=O)c3ccccc3C2=O)s1` gave VDR inhibitor -3%, GRP78 ERSR act -5%, G9a block 35µM*, 12-LOX inh inconclusive and Sfp PPTase inh inconclusive.
O=C(NC(c1ccccc1)c1cccs1)c1ccccc1 (stereo unspecified) was read as 12-LOX inh -3%.
Screening Cc1ccc(CNC(=O)Nc2ccc(N3CCOCC3)nc2)s1 returned 12-LOX inh 30%.
CN(Cc1ccccc1Cl)C(=O)c1ccc2c(c1)CCCN2S(C)(=O)=O was read as 12-LOX inh 12%.
C=CCn1c(COc2ccc(F)cc2)nnc1SCC(=O)NC(=O)NCc1ccco1 was read as VDR inhibitor 5%, GRP78 ERSR act -2%, G9a block inconclusive, 12-LOX inh inconclusive and Sfp PPTase inh -26%.
For CS(=O)(=O)c1ccccc1-c1nnc(NC(=O)c2ccco2)o1 the results were VDR inhibitor -5%, GRP78 ERSR act -5%, G9a block 14µM* and 12-LOX inh 3%.
Screening COc1cccc(NC(=O)CCC[C@H]2NC[C@@H]3C[C@H]2CN(Cc2ccccc2)C3)c1 returned 12-LOX inh 0%.
